# Laboratory results: publication PMC4336329 (PLoS ONE, 2015)
# Screen size: about 310,000 compounds; about 14,000 (4.5%) showed an effect of 50% or more. Effects have a minus sign here. For the sample, strong results were picked, then their nearest neighbours and some compounds at random.
# Target: human ether-à-go-go-related gene (hERG) potassium channel (human, UniProt Q12809)
# Assay: primary screen, population patch clamp on CHO cells stably expressing hERG; higher = less effect of the substance
# 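Further: peak tail current of the secondary pulse compared with the same well before compound.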
# human ether-à-go-go-related gene (hERG) potassium channel, sequence (Q12809 whole entry, looked up): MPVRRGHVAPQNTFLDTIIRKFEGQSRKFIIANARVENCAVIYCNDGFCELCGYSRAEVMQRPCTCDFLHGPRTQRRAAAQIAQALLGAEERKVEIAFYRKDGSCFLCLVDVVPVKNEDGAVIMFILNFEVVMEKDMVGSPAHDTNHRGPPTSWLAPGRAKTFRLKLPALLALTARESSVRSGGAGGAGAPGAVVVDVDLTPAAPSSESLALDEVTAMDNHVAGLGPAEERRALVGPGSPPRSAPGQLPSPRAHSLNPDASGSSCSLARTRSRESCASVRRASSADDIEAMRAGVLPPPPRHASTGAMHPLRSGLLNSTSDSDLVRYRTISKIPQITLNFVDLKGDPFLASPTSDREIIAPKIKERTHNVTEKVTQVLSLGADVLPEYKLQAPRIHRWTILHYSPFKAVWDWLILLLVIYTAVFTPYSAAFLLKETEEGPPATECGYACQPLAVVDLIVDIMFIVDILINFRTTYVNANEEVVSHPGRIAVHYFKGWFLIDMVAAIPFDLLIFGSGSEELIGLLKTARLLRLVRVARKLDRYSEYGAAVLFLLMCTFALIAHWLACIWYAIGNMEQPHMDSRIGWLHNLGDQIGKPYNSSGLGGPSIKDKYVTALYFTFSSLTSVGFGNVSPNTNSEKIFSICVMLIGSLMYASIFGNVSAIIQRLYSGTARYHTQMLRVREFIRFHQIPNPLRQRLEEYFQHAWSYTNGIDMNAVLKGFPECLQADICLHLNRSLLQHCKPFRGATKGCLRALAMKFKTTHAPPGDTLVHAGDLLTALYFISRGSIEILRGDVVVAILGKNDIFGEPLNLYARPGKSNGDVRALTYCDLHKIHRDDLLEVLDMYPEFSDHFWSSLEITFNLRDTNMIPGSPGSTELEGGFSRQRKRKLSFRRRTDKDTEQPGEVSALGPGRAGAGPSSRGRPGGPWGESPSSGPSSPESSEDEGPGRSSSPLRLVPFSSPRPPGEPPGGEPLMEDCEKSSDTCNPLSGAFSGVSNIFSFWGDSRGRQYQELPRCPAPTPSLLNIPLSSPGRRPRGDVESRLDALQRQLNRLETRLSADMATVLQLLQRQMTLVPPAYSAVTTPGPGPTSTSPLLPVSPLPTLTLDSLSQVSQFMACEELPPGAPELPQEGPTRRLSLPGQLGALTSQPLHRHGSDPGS
row,SMILES,"hERG current change (%, negative = inhibition) at 10uM [%]"
1,Cc1ccc(CNC(=O)c2cc3c(-c4ccc(Cl)cc4)nn(C)c3s2)o1,-8.27
2,COc1ccccc1-c1nnc(C2CCN(S(=O)(=O)c3ccccc3[N+](=O)[O-])CC2)o1,-45.2
3,CC(CNC(=O)c1ccc(Br)o1)NC(=O)c1ccc(Br)o1 (stereo not shown),-0.676
4,O=C(NNC(=S)NC(=O)C12CC3CC(CC(C3)C1)C2)c1ccncc1,19.8
5,COc1ccccc1OCC(=O)NCCS(=O)(=O)N1CCN(c2ccccc2)CC1,-44.4
6,Cn1c(NC(=O)c2cc(Br)ccc2Cl)cc(=O)n(C)c1=O,1.62
7,CCOC(=O)c1[nH]c2ccc(OC)cc2c1NC(=O)CN1CCc2ccccc2C1,-12.4
8,Oc1ccc(-c2cccc(-c3ccc(O)cc3)c2)cc1,3.27
9,Cn1c(=O)c2c(nc(CN3CCN(C(=O)c4ccco4)CC3)n2CCc2ccccc2)n(C)c1=O,-66.3
10,CCOC(=O)c1c(-c2ccc(C)s2)csc1N,7.8
11,COc1ccc(C(=O)C2CCCN(Cc3ccc4nonc4c3)C2)cc1OC (stereo not shown),-67.4
12,CCOc1ccccc1NC(=O)C1C2CCC3C(CCC21)C3(Cl)Cl (stereo not shown),-13.4
13,COc1ccc(CN2CCN(CC=C(C)C)C(CCO)C2)cc1Cn1cccn1 (stereo not shown),-31.2
14,CSCCCNC(=S)Nc1cccc(S(=O)(=O)NC2=NCCC2)c1,32.8
15,CC(C)n1c(CN2CCN(Cc3ccccc3)CC2)nc2ccccc21,-14.4
16,C=CCN(CC=C)CCCOc1ccccc1C(=O)OC.O=C(O)C(=O)O,-72.4
17,Cc1cc(C(=O)N(C)CC2CCCN(CCc3ccc(F)cc3)C2)c(C)o1 (stereo not shown),-75.7
18,CCOC(=O)N1CCN(Cc2nc3cc(NC(C)=O)ccc3n2CC)CC1,14.9
19,O=[N+]([O-])c1cc(-c2nnc(Nc3ccccc3)c3ccccc23)ccc1N1CCOCC1,-26.3
20,O=C(CSc1nc(-c2ccccc2)nc2ccc(F)cc12)Nc1cccc(C(=O)O)c1,2.54
21,CCOC(=O)C1(Cc2ccccc2)CCN(Cc2ccc(COC)o2)CC1,-19.1
22,CC(C)CCn1c(=O)c2ccccc2n2c(CCC(=O)NCC3CCCO3)nnc12 (stereo not shown),-1.79
23,CC(=O)Nc1ccc(S(=O)(=O)N2CCC(c3nc4ccccc4[nH]3)CC2)cc1,-18.4
24,OC(CCCN1CCC(O)(c2ccc(Cl)cc2)CC1)c1ccc(F)cc1 (stereo not shown),-75.7

row,SMILES,"hERG current change (%, negative = inhibition) at 10uM [%]"
1,COc1ccc(OCc2nnc(SCC(=O)N3CCCc4ccccc43)n2-c2ccc(C)cc2)cc1,-3.12
2,O=C(C[n+]1ccccc1)N/N=C/c1ccccc1[N+](=O)[O-].[Cl-],40.2
3,O=[N+]([O-])c1ccc(N2CCN(S(=O)(=O)c3ccc(Cl)c(Cl)c3)CC2)cc1NCCN1CCOCC1,3.04
4,COc1ccc(C2c3[nH]c4ccccc4c3CCN2Cc2ccoc2)c(F)c1 (stereo not shown),-36.9
5,Cc1cc(C)n2nc(C(=O)NCc3ccco3)cc2n1,10.4
6,NNc1nnnc2c1sc1nc(N3CCOCC3)c3c(c12)CCCC3,5.3
7,CCOc1ccc(C(=O)Nc2cccc(C)n2)cc1,0.201
8,CCCC(c1nnnn1C(C)(C)C)N1CCN(C(=O)c2ccco2)CC1.Cl (stereo not shown),-12.8
9,Cc1ccc(-c2nn(-c3ccccc3)cc2C(=O)NCC2CCCO2)cc1 (stereo not shown),-25.8
10,Brc1ccc(-n2cccc2/C=N/n2cnnc2)cc1,-25.1
11,Cc1ccccc1OCC(=O)NCCS(=O)(=O)N1CCN(c2ccc(F)cc2)CC1,-66.6
12,O=P1(Nn2cnnc2)C=C(c2ccccc2)OC(c2ccccc2)=C1,-20.8
13,CC(=O)c1c(C)[nH]c(C(=O)COC(=O)c2ccc3c(=O)n4c(nc3c2)CCC4)c1C,-0.297
14,Cc1ccc2[nH]c3c(c2c1)CN(C(=O)CN1CCN(Cc2ccc4c(c2)OCO4)CC1)CC3,-54.8
15,COC(=O)C1=C(c2ccc3ccccc3c2)C[C@@H]2CC[C@H]1N2C(=O)NCCCOC(C)C,-7.68
16,C/C(=N\NC(=O)CC(C)C)c1c(C(F)(F)F)[nH]n(-c2nc3ccccc3s2)c1=O,8.88
17,COc1ccc(C(=O)N/N=C(\Cc2ncc[nH]2)c2ccccc2)cc1,2.43
18,COc1ccc(C(CNC(=O)c2cc3ccccc3cc2OC)N2CCCC2)cc1 (stereo not shown),-67.5
19,O=C(Nc1ccc2c(c1)OCO2)C1CC(c2ccccc2Cl)=NO1 (stereo not shown),-12.7
20,Cc1ccc(C(=O)N/C(=C\c2ccc(-c3ccc(Cl)cc3)o2)C(=O)NCCCN(C)C)cc1,-85
21,c1ccc2c(-c3nnc(SCc4cn5ccccc5n4)o3)c[nH]c2c1,-4.5
22,CCCN(C(=O)Cc1ccc(S(=O)(=O)N2CCOCC2)s1)c1c(N)n(Cc2ccccc2)c(=O)[nH]c1=O,16.8
23,CCn1c(SCC(=O)Nc2cc(C)on2)nnc1-c1ccc(S(=O)(=O)N2CCCC2)cc1,-1.7
24,CCN1C(=O)/C(=C2\C=Cc3cc(C)ccc3N2CC)OC1=S,0.13

row,SMILES,"hERG current change (%, negative = inhibition) at 10uM [%]"
1,CCc1nnc(NC(=O)Cc2ccc(Br)cc2)s1,12.4
2,Cc1ccc(N2CC(C(=O)N3CCC4(CC3)CC(=O)c3ccccc3O4)CC2=O)cc1C (stereo not shown),-71.3
3,CCC1C(=O)N=C(SCC(=O)Nc2cccc3ccccc23)NC1=O (stereo not shown),-7.84
4,O=Cc1cccc(OC(=O)Nc2ccccc2)c1,6.95
5,O=C1NC2(CCc3ccccc3C2)C(=O)N1CCOc1cccc(Cl)c1 (stereo not shown),-51.1
6,CCC1CCCCN1CCCNC(=O)c1cn(CC)c2ccc(S(=O)(=O)N(C)C3CCCCC3)cc2c1=O (stereo not shown),-79.8
7,COc1ccc(CN2CCCC(C(=O)c3ccc4c(c3)OCO4)C2)c(F)c1 (stereo not shown),-64.2
8,COc1ccc(CCNC(=O)c2cc(S(=O)(=O)N(C)C)ccc2N2CCCC2)cc1OC,5.99
9,CCc1c(C#N)sc(C(N)=O)c1CC,13.3
10,COc1ccc(CCC(=O)N(c2nnc(-c3cccnc3)s2)C(C)C)cc1.Cl,-49.6
11,O=C(/C=C/c1ccc(Cl)cc1)Nc1ccc(CN2CCOCC2)cc1,-28
12,CCOc1ccc(C(=O)Nc2cccc(-c3ccc4nncn4n3)c2)cc1,12.5
13,Cn1c(N2CCN(c3ccccn3)CC2)nc2c1c(=O)n(Cc1ccc(Cl)cc1)c(=O)n2C,-18
14,CCCN1CCN(C(=S)Nc2ccc3nc(N4CCN(CC)CC4)cc(C)c3c2)CC1,2.61
15,CC1CN(C(=O)COC(=O)c2ccc(Cl)nc2)CC(C)O1 (stereo not shown),6.41
16,COc1ccc2[nH]c3c(c2c1)CCNC3=O,7.33
17,C=CCn1c(CSc2nnc(-c3ccccc3)n2C)n[nH]c1=S,16.7
18,CCOc1ccc(CN(C(=O)/C=C/c2ccco2)C2CCS(=O)(=O)C2)cc1 (stereo not shown),-31.6
19,O=C(NNC(=O)c1cnccc1C(F)(F)F)c1ccc(Cl)cc1,11.1
20,COC(=O)c1cn(CC(=O)Nc2ccc(OC)cc2)c2ccccc12,8.2
21,Cc1cccc(N(Cc2ccccc2)C(=O)c2cccc(S(=O)(=O)N3CC(C)OC(C)C3)c2)c1 (stereo not shown),-9.56
22,CCCNC(=O)CSc1nccn1Cc1ccco1,0.203
23,Cc1cc(Br)ccc1NC(=O)C(C)c1ccc([N+](=O)[O-])cc1 (stereo not shown),-70.7
24,C=CCn1c(N)c(C(=O)NCc2cccnc2)sc1=S,-35.1

row,SMILES,"hERG current change (%, negative = inhibition) at 10uM [%]"
1,COc1ccc(N2CCN(C3CCCN(C(=O)CSC)C3)CC2)cc1 (stereo not shown),3.1
2,COc1ccc(N2CC(C(=O)N3CCN(Cc4ccc5c(c4)OCO5)CC3)CC2=O)cc1 (stereo not shown),-19
3,Cc1cccc(NC(=O)Nc2ccc(Cl)c(Cl)c2)n1,9.38
4,Cc1ccc(C(c2nnnn2CC2CCCO2)N2CCN(C(=O)c3ccco3)CC2)cc1 (stereo not shown),-4.13
5,CC(C)OC(=O)NCCOC(=O)Nc1ccccc1Cl,21.6
6,Cc1cccn2c(=O)c3cc(C(=O)NCC4CCCO4)c(=N)n(CC4CCCO4)c3nc12 (stereo not shown),-81.9
7,CC(=O)N1CCN(S(=O)(=O)c2cccc(C(=O)N(Cc3ccccc3)c3ccc(C)cc3)c2)CC1,-61.2
8,CCCn1nnnc1NC(=O)COc1ccc(CC)cc1,-3.02
9,Cc1ccc2c(c1)N(C(=O)CCC(=O)NCCCN1CCC(Cc3ccccc3)CC1)CCO2,-77.1
10,CC(=NC1CC1)c1c(-c2ccccc2)[nH]n(-c2nc3ccccc3s2)c1=O,9.63
11,Cc1ccc(CN2C(=O)N/C(=C/c3ccc(-c4ccc(C(=O)O)cc4)o3)C2=O)cc1,0.0417
12,COc1ccc(OCC(=O)Nc2ccccc2OC(F)F)cc1,-22.2
13,CN(C)c1ccc(C(=O)Nc2ccc(S(=O)(=O)NC3=NCCCCC3)cc2)cc1,-5.38
14,CC1CN(S(=O)(=O)c2cccc(C(=O)Nc3ccc(S(=O)(=O)NC4=NCCCCC4)cc3)c2)CC(C)O1 (stereo not shown),-5.97
15,CCOc1ccc(C2C(C#N)=C(N)SC(N)=C2C#N)cc1OCC,13.5
16,CCn1c(CNC(=O)c2ccc3c(c2)OCO3)nnc1SCC(=O)Nc1ccccc1F,-6.31
17,CCc1nnc(NC(=O)CSc2ccc(-c3nc4ccccc4[nH]3)cn2)s1,5.82
18,Cc1ccc(Sc2ccc(CN3CCCC3)cc2[N+](=O)[O-])cc1,-83
19,CN(C)/C=C/C(=O)c1ccc(C(F)(F)F)cc1F,15.3
20,Cl.O=C(c1cccs1)c1coc2ccc(O)c(CN(CCO)CCO)c12,-41
21,Cc1ccc(NC(=O)Nc2nnc(Cc3ccc(F)cc3)s2)cc1,14
22,CC(C)(C)c1ccc(C(=O)N2CCCN(c3ccc([N+](=O)[O-])cn3)CC2)cc1,-72.3
